Experimental findings from PubChem BioAssay (EPA / NIEHS) are described below.

Assay [1] is described as follows: CCTE_Harrill_HTTr_Viability_DMEM_6hr: (Pilot) CCTE's 6-hour Cell Viability Assessment for the High-Throughput Transcriptomics (HTTr) Platform, in MCF-7 cells cultured in DMEM + 10% fetal bovine serum, Harrill Lab (AID 2283973). Summed up:
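MCF-7 cells in DMEM + 10% FBS, eight-point dilution series, 6 h exposure. Membrane integrity by propidium iodide exclusion with high-content imaging; bidirectional fit versus DMSO.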

Assay [2] can be described thus: CCTE_Harrill_HTTr_Viability_DMEM_12hr: (Pilot) CCTE's 12-hour Cell Viability Assessment for the High-Throughput Transcriptomics (HTTr) Platform, in MCF-7 cells cultured in DMEM + 10% fetal bovine serum, Harrill Lab (AID 2283974). The method in brief:
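MCF-7 cells in DMEM + 10% FBS exposed 12 h to an eight-point dilution series; membrane integrity scored by propidium iodide exclusion with high-content imaging, bidirectional fitting versus DMSO.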

Assay [3] in a line: CCTE_Harrill_HTTr_Viability_DMEM_24hr: (Pilot) CCTE's 24-hour Cell Viability Assessment for the High-Throughput Transcriptomics (HTTr) Platform, in MCF-7 cells cultured in DMEM + 10% fetal bovine serum, Harrill Lab (AID 2283975). The method in brief:
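MCF-7 cells in DMEM with 10% FBS exposed for 24 hours to an eight-point dilution series. Membrane integrity by propidium iodide exclusion with high content imaging; bidirectional fit against DMSO.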

Assay [4] can be described thus: CCTE_Harrill_HTTr_Viability_PRF_DMEM_6hr: (Pilot) CCTE's 6-hour Cell Viability Assessment for the High-Throughput Transcriptomics (HTTr) Platform, in MCF-7 cells cultured phenol red-free DMEM + 10% charcoal-stripped fetal bovine serum, Harrill Lab (AID 2283976). The method in brief: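 MCF-7 cells in phenol red-free DMEM with 10% charcoal-stripped FBS exposed 6 hours to an eight-point dilution series. Propidium iodide exclusion imaged; curves fitted bidirectionally against DMSO.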

In assay [5] the target is Thyroid hormone receptor alpha (Rattus norvegicus) + Thyroid hormone receptor beta (Rattus norvegicus) (UniProt P18113+P63059). Kind of assay: TOX21_TR_LUC_GH3_Antagonist_Followup: Tox21 GH3 Thyroid Hormone Receptor Antagonism Luciferase Follow-Up Assay (AID 2283942; active = hit-call score of the fitted dose curve at least 0.9, where 1 is the maximum). Summed up: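 Rat pituitary GH3 cells with a TRα/TRβ-driven luciferase reporter, 5 h attachment, then 15 concentrations (92 uM to 5nM final) plus 1.0 nM T3 agonist, 24 h at 37C/5% CO2. ONE-Glo luminescence; signal change fitted against DMSO baseline.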

Another assay concerns the target THRA (gene 7067) (UniProt P10827). Description: TOX21_TRA_COA_Antagonist_Followup_ratio: Tox21 Thyroid Hormone Receptor alpha Antagonism through Coactivator Recruitment Follow-Up Assay, Ratio (AID 2283953; active = hit-call score of the fitted dose curve at least 0.9, where 1 is the maximum). The method in brief: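 This follow-up to the GH3 luciferase screen checks specificity in a cell-free format. It measures SRC-2 coactivator peptide binding to TRα LBD by TR-FRET and scores loss of ratio signal relative to DMSO.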

For assay [6], the target named is THRB (gene 7068) (UniProt P10828). Description: TOX21_TRB_BLA_Antagonist_Followup_ratio: Tox21 Thyroid Hormone Receptor beta Antagonism Beta-lactamase (BLA) Follow-Up Assay, Ratio (AID 2283958; active = hit-call score of the fitted dose curve at least 0.9, where 1 is the maximum). The method in brief: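 In this antagonist-mode follow-up, a stably integrated GAL4-TRβ LBD fusion drives a UAS-beta-lactamase reporter in HEK293T cells. Loss of ratio signal relative to DMSO after 18 h treatment indicates activity; parallel CellTiter-Glo flags cytotoxicity.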
Chain of THRB (gene 7068) (P10828 whole entry, looked up, the tested form may be a part): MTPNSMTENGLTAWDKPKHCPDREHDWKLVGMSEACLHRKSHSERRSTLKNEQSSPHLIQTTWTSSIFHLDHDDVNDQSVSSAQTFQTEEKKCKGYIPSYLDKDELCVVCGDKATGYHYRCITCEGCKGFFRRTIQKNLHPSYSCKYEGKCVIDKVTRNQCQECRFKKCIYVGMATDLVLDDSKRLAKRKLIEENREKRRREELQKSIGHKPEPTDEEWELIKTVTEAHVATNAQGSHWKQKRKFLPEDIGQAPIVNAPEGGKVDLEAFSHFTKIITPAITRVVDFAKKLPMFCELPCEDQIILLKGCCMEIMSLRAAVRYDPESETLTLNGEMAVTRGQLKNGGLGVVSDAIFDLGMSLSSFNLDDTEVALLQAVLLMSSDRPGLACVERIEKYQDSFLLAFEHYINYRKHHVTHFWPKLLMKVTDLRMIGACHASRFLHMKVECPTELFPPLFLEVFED

The nature of assay [7]: TOX21_TRB_BLA_Antagonist_Followup_viability: Viability Assessment in the Tox21 Thyroid Hormone Receptor beta Antagonism Beta-lactamase (BLA) Follow-Up Assay (AID 2283961; active = hit-call score of the fitted dose curve at least 0.9, where 1 is the maximum). Summed up: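 TRβ-bla HEK293T (human TRβ LBD fused to GAL4 DBD), 3,000 cells/well, 2% charcoal-stripped FBS, phenol red-free medium; 18 h compound exposure, 37C; CellTiter-Glo 30 min RT; luminescence, loss-of-signal readout.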

Assay [8] concerns the target THRB (gene 7068) (UniProt P10828). Kind of assay: TOX21_TRB_COA_Antagonist_Followup_ratio: Tox21 Thyroid Hormone Receptor beta Antagonism through Coactivator Recruitment Follow-Up Assay, Ratio (AID 2283967; active = hit-call score of the fitted dose curve at least 0.9, where 1 is the maximum). Summed up:
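Cell-free TR-FRET coactivator recruitment with GST-tagged TRβ LBD (5.0 nM) and fluorescein-labeled SRC-2 peptide (200 nM) detected by terbium anti-GST antibody (2 nM). The 520:495 nm emission ratio was normalized to DMSO (0%) and T3 (100%).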

Assay [9] addresses Retinoic acid receptor RXR-alpha (Homo sapiens) (UniProt P19793). Kind of assay: TOX21_TR_RXR_BLA_Antagonist_Followup_ratio: Tox21 Thyroid Hormone Receptor beta Retinoid X Receptor alpha (RXRa) Antagonism Beta-lactamase (BLA) Follow-Up Assay, Ratio (AID 2283972; active = hit-call score of the fitted dose curve at least 0.9, where 1 is the maximum). The method in brief: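 HEK293T RXRa-bla, 2% charcoal-stripped FBS medium, 16 h compound exposure at 37C, qHTS 11 conc x3. CCF4 FRET ratio ch2/ch1 (460:530), DMSO = baseline, loss-of-signal fit.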

Structures are written as SMILES. Inconclusive results are not listed. Active and inactive are the calls of the source. The calls were made as follows, unless noted: active = hit-call score of the fitted dose curve at least 0.9, where 1 is the maximum; inactive = score below 0.9.

Chain of THRA (gene 7067) (P10827 whole entry, looked up, the tested form may be a part): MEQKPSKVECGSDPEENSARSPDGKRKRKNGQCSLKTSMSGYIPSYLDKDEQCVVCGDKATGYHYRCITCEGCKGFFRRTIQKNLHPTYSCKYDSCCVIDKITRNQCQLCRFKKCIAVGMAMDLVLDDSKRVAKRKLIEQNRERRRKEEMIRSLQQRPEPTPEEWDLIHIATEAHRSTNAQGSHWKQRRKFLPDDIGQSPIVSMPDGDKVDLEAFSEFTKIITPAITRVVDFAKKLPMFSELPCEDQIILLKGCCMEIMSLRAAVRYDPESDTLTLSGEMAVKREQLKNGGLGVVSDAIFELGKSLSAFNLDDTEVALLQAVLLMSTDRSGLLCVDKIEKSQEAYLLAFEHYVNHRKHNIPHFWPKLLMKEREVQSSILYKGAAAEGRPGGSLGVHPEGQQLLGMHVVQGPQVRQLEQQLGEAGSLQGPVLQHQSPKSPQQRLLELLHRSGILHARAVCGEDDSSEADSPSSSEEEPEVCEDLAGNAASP
Chain of Retinoic acid receptor RXR-alpha (Homo sapiens) (P19793 whole entry, looked up): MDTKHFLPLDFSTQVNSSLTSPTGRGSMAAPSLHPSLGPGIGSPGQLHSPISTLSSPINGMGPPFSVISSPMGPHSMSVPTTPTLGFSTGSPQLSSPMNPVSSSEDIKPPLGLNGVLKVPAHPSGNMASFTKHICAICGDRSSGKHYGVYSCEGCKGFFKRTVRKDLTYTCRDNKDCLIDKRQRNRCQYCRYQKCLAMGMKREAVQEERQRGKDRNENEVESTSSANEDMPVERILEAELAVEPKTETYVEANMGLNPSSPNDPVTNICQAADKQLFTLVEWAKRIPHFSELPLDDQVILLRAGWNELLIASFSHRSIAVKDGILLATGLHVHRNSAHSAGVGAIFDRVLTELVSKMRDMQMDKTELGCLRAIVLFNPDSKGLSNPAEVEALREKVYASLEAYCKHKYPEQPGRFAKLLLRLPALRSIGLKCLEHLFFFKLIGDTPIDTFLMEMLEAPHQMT

In the case of `CCOC(=O)C(C)OC(=O)c1cc(Oc2ccc(C(F)(F)F)cc2Cl)ccc1[N+](=O)[O-]` (configuration not stated), the result in [1], in assay [2], in assay [3] and in assay [4] was inactive.

As for `Cc1c(COC(=O)[C@@H]2[C@H](/C=C(\Cl)C(F)(F)F)C2(C)C)cccc1-c1ccccc1`, the result in [1], in assay [2], in assay [3] and in [4] was inactive.

For the compound `CC1(C)C(C=C(Cl)Cl)C1C(=O)OC(C#N)c1cccc(Oc2ccccc2)c1` (configuration not stated), the outcome in assay [1], in [2], in assay [3] and in [4] was inactive.

As to `CO/N=C(/C1=NOCCO1)c1ccccc1Oc1ncnc(Oc2ccccc2Cl)c1F`, the results for the AC50 (in [5]; with THRB (gene 7068) [6]; in assay [7]) were 16.5 µM (active), 54.6 µM (active) and 38.3 µM (active), respectively. Besides, the result (with THRA (gene 7067); with THRB (gene 7068) [8]; in [9]) was inactive.

With `C=CCOC(=O)C(C)(C)OC(=O)c1cc(-n2c(=O)cc(C(F)(F)F)n(C)c2=O)ccc1Cl`, the outcome in assay [1], in assay [2], in [3] and in assay [4] was inactive.
